# Only some compounds are listed: those with a hit (about 19% of all), similar ones and a draw of the others.
# HT1080 IDH1KD tx – toxicity to HT-1080 IDH1 knockdown cells (counter line) | HT-1080 IDH1 knockdown viability, ATP luminescence, 48 h | Potency, µM (top dose mostly 46.1 µM), for inactives: at the top dose activity, negative = toxicity, usual class: cytotoxic | 2% of 360,000 active | AID 686971;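 further: potency means the concentration at half of the fitted maximal effect; 0% = DMSO wells and -100% = cell-free medium wells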
#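 Assay cells: HT-1080 with IDH1 knockdown, 750 per well, RPMI/5% FBS. Exposure: 48 h at 37 °C following 2 h pre-incubation. Read: CellTiter-Glo luminescence; fitted concentration-response, curve class assigned.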
# HT1080NT lethal – kills 2HG-producing HT-1080-NT fibrosarcoma cells; Potency, µM (top dose mostly 46.1 µM), without a hit: at the highest dose activity, negative = less viability, actives largely listed as cytotoxic; HT-1080-NT fibrosarcoma viability, CellTiter-Glo ATP luminescence, 48 h; 1.6% of 360,000 active;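 further: NT is the 2HG producing partner of a matched IDH1 knockdown line; potency means the concentration at half of the fitted maximal effect; 0% = DMSO-treated cells and -100% = media-only wells without cells; nearly all actives have a fitted effect of over 55% in size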
#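 Toxicity toward the 2HG-producing NT line was scored as %Activity, normalised to DMSO and no-cell wells, from CellTiter-Glo luminescence after 48 hours' treatment.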
# IL1B secr inh – blocks inflammasome-driven IL-1 beta release; THP-1 LPS/ATP IL-1B secretion, AlphaLISA, 16 h; hits give low values; activity change, % at 57.5 µM; 4.7% of 360,000 active; in the data active means activity change below about -50%; inconclusive means mostly about -30% to -49%
#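 Secreted IL-1B measured by AlphaLISA bead assay after 16 h compound exposure of THP-1 cells; compounds (final up to 57.5 uM) added 1 h before LPS (250 ng/mL) and ATP (1.25 mM) stimulation; lower signal means less secretion.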
# DT40 TDP1 no CPT – qHTS for Inhibitors of human tyrosyl-DNA phosphodiesterase 1 (TDP1): qHTS in cells in absence of CPT; DT40 Tdp1-/- hTDP1 cells, no CPT, ATP luminescence, 48 h; Potency, µM (top dose mostly 46.2 µM), inactives show at the top dose activity change, negative = growth inhibition, hits mostly inhibitors; 15% of 420,000 active; AID 686978, 2013; further: potency means the concentration at half of the fitted maximal effect; nearly all actives have a fitted effect of over 55% in size
#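 A cellular qHTS used chicken DT40 cells lacking endogenous Tdp1 but carrying stably transfected human TDP1. Compounds were applied without camptothecin, and cell growth kinetics were judged by ATP-dependent luminescence after ≥48 hr.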
# TDP1 cell CPT – growth inhibition of DT40 Tdp1-/-;hTDP1 cells with camptothecin (screen for TDP1 inhibitors). 12% of 420,000 active. AID 686979. chicken DT40 Tdp1-/-;hTDP1 cells + 20 nM CPT, ATP luminescence, 48 h. Potency, µM (highest dose often 46.2 µM), for inactives: at the top dose activity change, negative = growth inhibition, most hits filed as inhibitors; further: potency means the concentration at half of the fitted maximal effect; nearly all actives have a fitted effect of over 55% in size
#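 Chicken DT40 Tdp1-/- cells stably complemented with human TDP1 were seeded at 400 cells/well in medium containing 20 nM camptothecin, exposed to pin-transferred compounds, and grown at 37 °C for at least 48 hr. Viability was read as ATP luminescence.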
# The depositor's hits bear a star; i = inactive; ? = inconclusive; · = not tested or not shown. Unless noted, the call rests on the fitted dose curve; in most records, active means well fitted curve in the direction sought with a large enough effect; inconclusive means small, poorly fitted or top-dose-only effect, or another doubt; inactive means no such curve, though single readings can be large; an effect the other way counts as inactive or inconclusive. Unless noted, on the % scale 0 is the no-effect control and ±100 the full control effect.
SMILES,HT1080 IDH1KD tx,HT1080NT lethal,IL1B secr inh,DT40 TDP1 no CPT,TDP1 cell CPT
COc1ccc(CCNC(=O)C2CCCN(S(=O)(=O)c3ccc(F)cc3)C2)cc1OC (centres undefined),-3.7%,-7.3%,i,?,?
COc1ccc(N2CCN(C(=O)CSc3nnc(-c4ccco4)n3C)CC2)cc1,-2.5%,1.2%,2.6,-9.1%,4.6%
Cc1noc(C)c1NC(=O)N(C)C[C@@H]1Oc2ccc(NC(=O)Cc3cn(C)c4ccccc34)cc2CC(=O)N([C@H](C)CO)C[C@@H]1C,-0.6%,10.1%,1.6,?,-9.1%
CCCn1c(CN(C)Cc2ccccc2)nc2c1c(=O)n(C)c(=O)n2C,-17.9%,-15.9%,-22.8,10.3µM*,9.2µM*
Cc1cc(C)c(S(=O)(=O)Nc2nnc(C3CCCCC3)s2)c(C)c1,-8.9%,-8.0%,0.0,11.8%,-25.4%
COc1ccc(OCC(=O)Sc2ccc(C)cc2)cc1,-6.3%,-0.3%,-17.9,23.1µM*,?
CCOC(=O)/C(C#N)=C(C)/C=C1\Sc2ccccc2N1CC,6.7%,16.4%,-2.9,18.4µM*,?
O=C(CCN1CCc2ccccc2C1)c1ccc2c(c1)OCCO2,-8.0%,-6.8%,-0.1,3.66µM*,5.8µM*
C[C@@H](C(=O)O)c1ccc(-c2ccccc2)c(F)c1,·,·,·,2.2%,5.3%
O=C(Nc1cccc(S(=O)(=O)N2CCCCC2)c1)c1cc(=O)[nH]c2ccccc12,8.7%,8.8%,?,18.4µM*,23.1µM*
COc1ccc(-c2[nH]ncc2CN2CCN(Cc3cccs3)CC2)c(F)c1,-0.2%,-5.5%,26.3,?,-9.7%
CCN(CC)S(=O)(=O)c1ccc2c(c1)N(CC(=O)N1CCN(c3cccc(OC)c3)CC1)C(=O)CO2,·,·,·,?,20.6µM*
COc1ccc(Cl)cc1NC(=O)CN(C)CC(=O)Nc1cc(OC)c(OC)c(OC)c1,8.2µM*,11.6µM*,0.0,4.11µM*,5.8µM*
Cc1ccc(OCC(=O)Nc2ccc3c(c2)OCO3)cc1C,-4.8%,6.4%,-8.4,25.9µM*,-6.0%
COc1ccc(-c2cc(C#N)nc(Oc3ccc(Cl)cc3)n2)cc1,-1.2%,6.3%,-5.1,-0.6%,-1.0%
COc1cc2cnc(-c3ccccc3)c(-c3ccc([N+](=O)[O-])cc3)c2cc1OC,-1.5%,4.6%,-9.7,?,?
C/C=C/c1ccc(OCC(=O)Nc2ccncc2)c(OC)c1,-21.3%,-26.3%,-9.9,?,18.4µM*
CCc1cccc(C)c1NC(=S)NCC1CCN(c2ccc(OC)cc2)C1 (centres undefined),?,?,-67.0*,20.6µM*,20.6µM*
CC(C)(C)NC(=O)C[C@H]1C[C@H](C(=O)N2CCCCC2)[C@@]2(CCc3ccccc3)c3[nH]c4ccc(Cl)cc4c3CCN2C1=O,2.1%,7.8%,-3.9,?,?
COc1ccccc1NC(=O)Nc1ccccc1Br,14.4%,11.9%,-14.3,?,18.4µM*
CC1CN(C(=O)c2ccc(NS(=O)(=O)c3ccc(F)c(F)c3)cc2)CC(C)O1 (centres undefined),-0.9%,-3.8%,-3.1,-20.9%,-0.9%
COc1ccc(Br)cc1C1=CC(=O)C[C@H](c2ccc(F)cc2)C1,-22.5%,-16.5%,24.7,?,?
COc1cc(OC)c(NC(=O)C(C)n2nc(-c3ccc(C)c(C)c3)ccc2=O)cc1Cl (centres undefined),·,·,·,13µM*,14.6µM*
c1ccc(-c2nc(NCCCn3ccnc3)c3ccccc3n2)cc1,-10.7%,-6.4%,-73.2*,-18.4%,1.0%
Cc1ccc(NS(=O)(=O)c2ccc(C(=O)NCc3ccc(S(N)(=O)=O)cc3)cc2)cc1,2.9%,0.0%,-9.2,?,?
COc1ccc(N(C(=O)CCl)C(C(=O)NCCc2ccccc2)c2cccs2)cc1 (centres undefined),1.64µM*,2.06µM*,-108.0*,4.11µM*,4.61µM*
O=S1(=O)CCN(C2CCCCCCC2)CC1,10.9%,13.3%,14.8,3.4%,-2.0%

# Screening data deposited in PubChem by National Center for Advancing Translational Sciences (NCATS).
